In PubChem BioAssay (Tox21):
Results filed as inconclusive are left out. Values without a mark were called inactive. Active and inactive are the calls of the source. Calls follow the shape of the dose curve; as a rule, active = well fitted inhibition curve with a large enough effect in the repeat runs; inconclusive = weak or mixed curves; inactive = flat fitted curve, though single readings scatter.

Molecular target: Luciferin 4-monooxygenase (Photinus pyralis) (UniProt P08659)
Assay: qHTS assay to identify small molecule inhibitors of firefly luciferase (AID 1224835); also: nearly all actives have a fitted effect of over 25% in size
Conditions: purified P. pyralis luciferase, luminescence inhibition; series mostly up to 115 µM; activity change, negative = inhibition: at the top concentration
Text: U.S. Tox21 Program National Center for Advancing Translational Sciences [NCATS] NIH Chemical Genomics Center [NCGC] U.S. Environmental Protection Agency [EPA] National Institutes of Environmental Health Sciences [NIEHS] National Toxicology Program [NTP] U.S. Food and Drug Administration [FDA] Tox21 Assay Overview: Firefly (Photinus pyralis) luciferase is one of the most commonly used transcriptional reporters. Firefly luciferase reporter-gene assays are generally considered one of the most sensitive assay types (Wood, 1995; Wood, 1998). However, it was initially observed, in 1991, by Thompson et al., that compounds that resemble the substrates of firefly luciferase (FLuc) can act as competitive inhibitors of the enzyme, and that these compounds, upon interaction with luciferase in the cell, can actually stabilize the protein and increase its half-life. Previous profiling work by other groups to determine the prevalence of compounds that affect FLuc enzymatic activity (PubChem AID 411) identified that ~3% of the MLSMR library (then at ~72K) inhibited FLuc. […] Thus the Tox21 10K library is profiled for activity against FLuc using a biochemical assay of purified FLuc and KM concentrations of FLuc substrates (D-luciferin and ATP).
These assay plates were then treated with 23nL of compound or DMSO using a Kalypsys pin tool, which allows for delivery of a 6-point interplate titration of each compound to the assay plate (quantitative HTS.) 1 uL of firefly luciferase mix (containing 50 mM Tris acetate, pH 7.6, 0.04 uM P. pyralis luciferase, 0.01% Tween, 0.05% BSA and dH2O) was then delivered by FRD to each well. Luciferase activity was then measured using a ViewLux CCD imager.
% is scaled to controls: 0 for no effect and ±100 for the full control effect; potency is read from the fitted curve at half-maximal effect.

Sequence of Luciferin 4-monooxygenase (Photinus pyralis) (P08659 whole entry, looked up): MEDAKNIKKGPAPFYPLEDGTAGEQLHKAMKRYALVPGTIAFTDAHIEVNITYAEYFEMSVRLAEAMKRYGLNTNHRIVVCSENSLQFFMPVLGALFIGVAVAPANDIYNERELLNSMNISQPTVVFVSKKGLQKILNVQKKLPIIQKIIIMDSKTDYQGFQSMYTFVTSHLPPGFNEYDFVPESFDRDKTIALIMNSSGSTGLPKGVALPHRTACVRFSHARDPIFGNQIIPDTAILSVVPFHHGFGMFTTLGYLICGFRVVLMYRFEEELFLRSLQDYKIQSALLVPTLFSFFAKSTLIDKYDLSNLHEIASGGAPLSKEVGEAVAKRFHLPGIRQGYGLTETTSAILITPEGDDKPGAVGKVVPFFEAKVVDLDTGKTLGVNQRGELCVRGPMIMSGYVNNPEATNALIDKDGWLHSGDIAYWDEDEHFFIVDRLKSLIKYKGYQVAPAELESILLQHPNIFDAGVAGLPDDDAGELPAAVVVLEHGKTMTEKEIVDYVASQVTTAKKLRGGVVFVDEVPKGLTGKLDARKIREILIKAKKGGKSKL

Compared with `C=CCCCCCCCCC(=O)OCC`, `CCOC(=O)CCC(=O)OCC` is higher in “activity change, negative = inhibition” value: 1.23% for the first, 1.45% for the second.

First: O=S(=O)(O)c1cccc2ccccc12
Second: O=S(=O)(O)c1cccc(S(=O)(=O)O)c1
The “activity change, negative = inhibition” value of the first is lower: 0.75% for the first, 2.22% for the second.

Compared with `CC(C)(N)C#N`, `CCCCCCC#CC(=O)OC` is higher in “activity change, negative = inhibition” value: 0.686% for the first, 1.25% for the second.

Compared with `CN(C)CCN(C)CCN(C)C`, `CCCO[Si](OCCC)(OCCC)OCCC` is higher in “activity change, negative = inhibition” value: -3.69% for the first, 0.392% for the second.

Going from `NC(CCC(=O)O)C(=O)O` (stereo not given) to `O=C(O)CNC(=O)c1ccc(CO)o1`, the “activity change, negative = inhibition” value falls from 0.894% to -1.53%.

Going from `CCCCCCC1CCC(=O)O1` (stereo not given) to `CC1=CC(=O)[C@H]2C[C@@H]1C2(C)C`, the “activity change, negative = inhibition” value falls from 0.696% to -0.354%.

First: CCCCc1ccc2c(n1)[C@@H](c1ccc(OC)cc1C[C@H](C)C(=O)O)[C@H](C(=O)O)[C@H]2c1ccc2c(c1)OCO2
Second: COc1ccnc(CS(=O)c2nc3cc(OC(F)F)ccc3[nH]2)c1OC (stereo not given)
The “activity change, negative = inhibition” value of the first is lower: -9.12% for the first, 0.365% for the second.

Going from `CC1=NN(c2cccc(S(=O)(=O)O)c2)C(=O)C1` to `CC(=O)c1ccccc1[N+](=O)[O-]`, the “activity change, negative = inhibition” value rises from -0.263% to -0.121%.

Going from `CO[Si](C)(OC)c1ccccc1` to `CCOc1ccccc1OCC`, the “activity change, negative = inhibition” value rises from 0.232% to 0.357%.

`CN1C(C)(C)CC(O)CC1(C)C` was tested, and the “activity change, negative = inhibition” value was 7.71%.

Compared with `[O-][n+]1cccc(CO)c1`, `NC(=O)N1c2ccccc2CC(=O)c2ccccc21` is lower in “activity change, negative = inhibition” value: 8.25% [at 52.9 µM] for the first, -1.12% [at 52.9 µM] for the second.

Going from `C[N+](C)(CCOc1ccccc1)Cc1cccs1` to `COc1ccccc1OCC1CNC(=O)O1` (stereo not given), the “activity change, negative = inhibition” value rises from -2.83% [at 52.9 µM] to 4.05% [at 52.9 µM].

Going from `CCN[C@H]1C[C@H](C)S(=O)(=O)c2sc(S(N)(=O)=O)cc21` to `CCCCS(=O)(=O)N[C@@H](Cc1ccc(OCCCCC2CCNCC2)cc1)C(=O)O`, the “activity change, negative = inhibition” value falls from 4.22% [at 52.9 µM] to 3.44% [at 52.9 µM].

First: Cc1ccnc(NS(=O)(=O)c2ccc(N)cc2)n1
Second: COc1cc(-c2ccc(=O)[nH]n2)ccc1OC(F)F
The “activity change, negative = inhibition” value of the first is lower: -0.536% [at 52.9 µM] for the first, 1.08% [at 52.9 µM] for the second.

Going from `COc1cc(C)nc(-n2nc(C)cc2OC)n1` to `COc1cc(C(=O)OC(COCCC(C)C)CN2CCOCC2)cc(OC)c1OC` (stereo not given), the “activity change, negative = inhibition” value rises from -0.82% [at 52.9 µM] to 1.46% [at 52.9 µM].

Going from `CC1(C)OC[C@@H](COC(=O)CCc2ccc(OC[C@@H](O)CNCCNC(=O)N3CCOCC3)cc2)O1` to `NCCCC[C@H](N[C@@H](CCc1ccccc1)C(=O)O)C(=O)N1CCC[C@H]1C(=O)O`, the “activity change, negative = inhibition” value rises from 0.447% [at 52.9 µM] to 1.57% [at 52.9 µM].

Going from `COc1c(N2CCNC(C)C2)c(F)cc2c(=O)c(C(=O)O)cn(C3CC3)c12` (stereo not given) to `CC(=O)OCC(=O)[C@@]1(O)[C@H](C)C[C@H]2[C@@H]3CCC4=CC(=O)C=C[C@]4(C)[C@@]3(F)[C@@H](O)C[C@@]21C`, the “activity change, negative = inhibition” value rises from 0.931% [at 52.9 µM] to 1.62% [at 52.9 µM].

Compared with `CCC1C(=O)OCC1Cc1cncn1C` (stereo not given), `CC/C=C\CCOC(C)OCC` (stereo not given) is lower in “activity change, negative = inhibition” value: 1.06% [at 52.9 µM] for the first, -1.21% [at 52.9 µM] for the second.

For `CNCC(O)c1ccc(O)c(O)c1` (stereo not given), the “activity change, negative = inhibition” value was 1.12% [at 52.9 µM].

With `NC(N)=NCCN1CCCCCCC1` the activity change, negative = inhibition was -0.118% [at 0.435 µM].

For `CCCCCC(=O)OCCc1ccccc1`, the Potency was 15.9 µM (active).
For `CCOc1ccc2nc(S(N)(=O)=O)sc2c1`, the Potency was 34.7 µM (active).

`CCCCCCCCCCOc1cc2c(=O)c(C(=O)OCC)c[nH]c2cc1OCC` gave an activity change, negative = inhibition of -1.76% [at 10.5 µM].
